In PubChem BioAssay AID1159580 (chemical genetic matrix, 2015):
Screen size: about 5,500 compounds; about 2,000 (36%) were called active. About 18% were inconclusive and are not listed. No stated cut-off is given here; in the data, active means normalized growth mostly below about 0.91 (no sharp cut-off); inconclusive means no clear call, values can overlap the other calls; inactive means mostly above about 0.92. The list shows a part of the results.

Assay: chemical genetic growth profiling, strain panel (AID 1159580);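 further: tested at 20 µM; growth read once vehicle control cultures reached saturation at 30 °C; 1 = growth at the plate median or of vehicle wells; lower values mean less growth of the strain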
Details: growth OD

Measured: normalized growth

CC(C)(Oc1ccc(Cl)cc1)C(=O)O
inactive: S. cerevisiae deletion strains, locus YJR075W, strain HOC1, active compounds read low 0.992 | S. cerevisiae deletion strains, locus YKL009W, strain mrt4, active compounds read low 0.983 | S. cerevisiae deletion strains, locus YKL068W, active compounds read low 0.967 | S. cerevisiae deletion strains, locus YKL085W, strain MDH1 (second series), active compounds read low 0.981 | S. cerevisiae deletion strains, locus YKL085W, strain MDH1, active compounds read low 0.981 | S. cerevisiae deletion strains, locus YKL160W, strain elf1, active compounds read low 1.02 | S. cerevisiae deletion strains, locus YKL190W, strain CNB1, active compounds read low 0.996 | S. cerevisiae deletion strains, locus YKR001C, strain vps1, active compounds read low 0.973 | S. cerevisiae deletion strains, locus YKR026C, strain gcn3, active compounds read low 1 | S. cerevisiae deletion strains, locus YKR091W, strain srl3, active compounds read low 0.999 | S. cerevisiae deletion strains, locus YLL001W, strain dnm1, active compounds read low 1 | S. cerevisiae deletion strains, locus YLL026W, active compounds read low 1.01 | S. cerevisiae deletion strains, locus YLL041C, strain sdh2, active compounds read low 0.996 | S. cerevisiae deletion strains, locus YLR027C, strain aat2, active compounds read low 1.01 | S. cerevisiae deletion strains, locus YLR039C, strain RIC1, active compounds read low 0.967 | S. cerevisiae deletion strains, locus YLR058C, strain SHM2, active compounds read low 0.994 | S. cerevisiae deletion strains, locus YLR102C, strain apc9, active compounds read low 0.987 | S. cerevisiae deletion strains, locus YLR221C, strain rsa3, active compounds read low 0.981 | S. cerevisiae deletion strains, locus YLR258W, strain gsy2, active compounds read low 1.03 | S. cerevisiae deletion strains, locus YLR262C, strain YPT6 (second series), active compounds read low 1 | S. cerevisiae deletion strains, locus YLR262C, strain YPT6, active compounds read low 0.948 | S. cerevisiae deletion strains, locus YLR268W, strain sec22, active compounds read low 0.927 | S. cerevisiae deletion strains, locus YLR320W, strain mms22, active compounds read low 0.98 | S. cerevisiae deletion strains, locus YLR330W, strain CHS5, active compounds read low 0.985 | S. cerevisiae deletion strains, locus YLR342W, strain FKS1 (second series), active compounds read low 1.06 | S. cerevisiae deletion strains, locus YLR342W, strain FKS1, active compounds read low 1.03 | S. cerevisiae deletion strains, locus YLR357W, strain rsc2, active compounds read low 1.03 | S. cerevisiae deletion strains, locus YLR370C, strain arc18, active compounds read low 1.02 | S. cerevisiae deletion strains, locus YLR371W, strain rom2, active compounds read low 0.98 | S. cerevisiae deletion strains, locus YLR384C, strain iki3, active compounds read low 0.991 | S. cerevisiae deletion strains, locus YLR418C, strain cdc73, active compounds read low 1 | S. cerevisiae deletion strains, locus YML016C, strain PPZ1, active compounds read low 0.995 | S. cerevisiae deletion strains, locus YML032C, strain rad52, active compounds read low 0.958 | S. cerevisiae deletion strains, locus YML120C, strain ndi1, active compounds read low 0.983 | S. cerevisiae deletion strains, locus YML124C, strain tub3, active compounds read low 0.99 | S. cerevisiae deletion strains, locus YMR058W, strain fet3, active compounds read low 1.01 | S. cerevisiae deletion strains, locus YMR078C, strain ctf18, active compounds read low 0.978 | S. cerevisiae deletion strains, locus YMR125W, strain sto1, active compounds read low 1.05 | S. cerevisiae deletion strains, locus YMR129W, active compounds read low 1.02 | S. cerevisiae deletion strains, locus YMR205C, strain PFK2, active compounds read low 0.991 | S. cerevisiae deletion strains, locus YMR223W, strain ubp8, active compounds read low 1.03 | S. cerevisiae deletion strains, locus YMR231W, strain pep5, active compounds read low 0.999 | S. cerevisiae deletion strains, locus YMR263W, strain SAP30, active compounds read low 0.985 | S. cerevisiae deletion strains, locus YMR307W, strain GAS1, active compounds read low 1.09 | S. cerevisiae deletion strains, locus YNL067W, strain RPL9B, active compounds read low 0.977 | S. cerevisiae deletion strains, locus YNL071W, strain lat1, active compounds read low 1.02 | S. cerevisiae deletion strains, locus YNL128W, strain TEP1, active compounds read low 0.996 | S. cerevisiae deletion strains, locus YNL153C, strain GIM3, active compounds read low 0.979 | S. cerevisiae deletion strains, locus YNL209W, strain ssb2, active compounds read low 1.02 | S. cerevisiae deletion strains, locus YNL233W, strain BNI4, active compounds read low 0.994 | S. cerevisiae deletion strains, locus YNL248C, strain rpa49, active compounds read low 1.05 | S. cerevisiae deletion strains, locus YNL250W, strain rad50, active compounds read low 0.985 | S. cerevisiae deletion strains, locus YNL271C, strain bni1, active compounds read low 0.983 | S. cerevisiae deletion strains, locus YNL298W, strain CLA4, active compounds read low 0.963 | S. cerevisiae deletion strains, locus YNL307C, strain MCK1, active compounds read low 0.976 | S. cerevisiae deletion strains, locus YNL322C, strain KRE1 (second series), active compounds read low 0.996 | S. cerevisiae deletion strains, locus YNL322C, strain KRE1, active compounds read low 0.995 | S. cerevisiae deletion strains, locus YNR049C, strain mso1, active compounds read low 1.01 | S. cerevisiae deletion strains, locus YNR052C, strain pop2, active compounds read low 0.98 | S. cerevisiae deletion strains, locus YOL006C, strain TOP1, active compounds read low 0.941 | S. cerevisiae deletion strains, locus YOL012C, strain htz1 0.835 | S. cerevisiae deletion strains, locus YOL147C, strain pex11, active compounds read low 0.987 | S. cerevisiae deletion strains, locus YOR001W, strain rrp6, active compounds read low 0.962 | S. cerevisiae deletion strains, locus YOR061W, strain CKA2, active compounds read low 0.995 | S. cerevisiae deletion strains, locus YOR069W, strain VPS5, active compounds read low 0.991 | S. cerevisiae deletion strains, locus YOR070C, strain gyp1, active compounds read low 1.01 | S. cerevisiae deletion strains, locus YOR080W, strain dia2, active compounds read low 1.01 | S. cerevisiae deletion strains, locus YOR083W, strain WHI5, active compounds read low 0.985 | S. cerevisiae deletion strains, locus YOR106W, strain vam3, active compounds read low 1.04 | S. cerevisiae deletion strains, locus YOR136W, strain idh2, active compounds read low 0.989 | S. cerevisiae deletion strains, locus YOR144C, strain elg1, active compounds read low 0.982 | S. cerevisiae deletion strains, locus YOR184W, strain ser1, active compounds read low 0.964 | S. cerevisiae deletion strains, locus YOR265W, strain rbl2, active compounds read low 1.01 | S. cerevisiae deletion strains, locus YOR270C, strain vph1, active compounds read low 1.09 | S. cerevisiae deletion strains, locus YOR290C, strain snf2, active compounds read low 1.03 | S. cerevisiae deletion strains, locus YOR316C, strain cot1, active compounds read low 0.962 | S. cerevisiae deletion strains, locus YPL051W, strain arl3, active compounds read low 1.04 | S. cerevisiae deletion strains, locus YPL055C, strain LGE1, active compounds read low 0.996 | S. cerevisiae deletion strains, locus YPL078C, strain atp4, active compounds read low 1.05 | S. cerevisiae deletion strains, locus YPL106C, strain sse1, active compounds read low 1.06 | S. cerevisiae deletion strains, locus YPL240C, strain hsp82, active compounds read low 1 | S. cerevisiae deletion strains, locus YPL241C, strain CIN2, active compounds read low 0.994 | S. cerevisiae deletion strains, locus YPR119W, strain clb2, active compounds read low 0.971 | S. cerevisiae deletion strains, locus YPR141C, strain kar3, active compounds read low 0.982 | S. cerevisiae deletion strains, locus YPR163C, strain tif3, active compounds read low 0.975 | S. cerevisiae deletion strains, locus YPR167C, strain met16, active compounds read low 0.966 | S. cerevisiae deletion strains, strain wtn01, active compounds read low 0.955 | S. cerevisiae strains, strain wild type, active compounds read low 0.995
